Bioassay records as filed in PubChem.
TWEAK Fn14 block – TWEAK-Fn14 signaling inhibition | TWEAK-stimulated Fn14 reporter cells, luciferase luminescence, 8 h | hit rate 2% among 360,000 | inhibition, % at 10 µM | AID 1159606; in the data active = inhibition above about 50%
EBV LMP1 NFkB – reduces LMP1-driven NF-kappaB luciferase signal; hit rate 0.69% among 350,000; inhibition, % at 12.5 µM; LMP1-induced NF-kappaB luciferase reporter cells, luminescence; in the data active = inhibition above about 41%; inconclusive = no clear call, values can overlap the other calls
LGR2 antag – blocks bursicon-induced cAMP signaling via Drosophila LGR2. HEK293 LGR2, CRE-luciferase, bursicon-stimulated, 4 h. inhibition, % at 9.99 µM. hit rate 0.35% among 380,000;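 active = drop in luminescence signal, shown as inhibition above about 50% in the replicate tests, limit read from the data, passing the limit was not always enough; inconclusive = probably only some replicates passing the limit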;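 also: agonist challenge used bursicon conditioned medium at about half maximal strength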
TROY NFkB inh – inhibitors of TROY-dependent NF-kB signaling; hit rate 0.98% among 360,000; Q293 LMP1-TROYcd NF-kB luciferase reporter, 4 h; inhibition, % at 10 µM;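 active = compounds whose plate-normalised and pattern-corrected inhibition of the luciferase reporter signal at the single screening dose is 50% or more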
aDG glyco act – increases alpha dystroglycan glycosylation; Pro5-aDG cells, alpha-DG glycosylation AlphaScreen (IIH6); 0% Pro5, 100% B10-LARGE cell signal; activation, % at 10 µM; hit rate 0.22% among 360,000; AID 624168;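 active = activation of at least 8% versus controls, or a plate z-score of at least 8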;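 also: Pro5 are CHO cells carrying HIG-tagged alpha-DG that lacks glycosylation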
HSP90 inh – inhibitors of HSP90 luciferase refolding in rabbit reticulocyte lysate; luciferase refolding luminescence, 3 h; inhibition, % at 5.6 µM; hit rate 0.91% among 290,000; AID 1789;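 active = inhibition above the screen-wide mean plus 3 SD, computed separately per campaign, cut at about 16% in these data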;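 also: inhibitors lower the luminescence because luciferase stays unfolded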
Large screens that a line does not name were inactive; ! = not active in a repeat. This is a sample that favours compounds with a hit; in the whole collection about 2.6% have one here.

Cc1ccc(NC(=O)c2cc(=O)c3ccccc3o2)cc1S(=O)(=O)N1CCCCC1	TROY NFkB inh 57
CCCCCCc1cc2cc(C(=O)Nc3cccc(OC)c3)c(=O)oc2cc1O	TWEAK Fn14 block 59
COc1ccc2c3c([nH]c2c1)[C@H](CO)N(Cc1ccc(Cl)cc1)CC31CCN(Cc2ccccc2)CC1	none (no result: TWEAK Fn14 block, EBV LMP1 NFkB, TROY NFkB inh, aDG glyco act, HSP90 inh)
O=S1(=O)CC(N2CCCC2)CN1C1CCCCC1 (stereo not drawn)	none (no result: EBV LMP1 NFkB, HSP90 inh)
O=C(Nc1ccc2c(c1)OCCO2)C1CCCN(S(=O)(=O)Cc2ccccc2)C1 (stereo not drawn)	TWEAK Fn14 block 54.2 (no result: LGR2 antag)
CCCCC[C@@H](/C=C/C1C(=O)C=C[C@H]1C/C=C\CCCC(=O)OC)OC(C)=O (stereo partly drawn)	TWEAK Fn14 block 90.7 (no result: HSP90 inh)
O=C(NCc1ccco1)C1CC(=O)N(c2cccc(Cl)c2)C1 (stereo not drawn)	EBV LMP1 NFkB 65.3
COc1ccccc1Cc1c(-c2cccc(Br)c2)nc2c(C)cc(Br)cn12	none (no result: EBV LMP1 NFkB, HSP90 inh)
Cc1ccc(NC(=O)CN(C)C(=O)Cn2ncc(Cl)c(Cl)c2=O)cc1	TWEAK Fn14 block 96, EBV LMP1 NFkB 88
COCCn1c(-c2ccc(Br)cc2)csc1=Nc1cccnc1	none
O=C(CN1C(=O)C2C3C=CC(C3)C2C1=O)NCCC1=CCCCC1 (stereo not drawn)	EBV LMP1 NFkB 76.2
CCOc1cc(/C=N\NC(=O)c2ccc(NC(=O)C(C)(C)C)cc2)ccc1OC(=O)c1cccc(C)c1	TWEAK Fn14 block 86, TROY NFkB inh 53 (no result: LGR2 antag)
CC(C)CCN1CCN(Cc2cc(F)ccc2-n2cccn2)CC1CCO (stereo not drawn)	none
C[C@@H]1CN([C@@H](C)CO)C(=O)c2cc(NS(C)(=O)=O)ccc2O[C@H]1CN(C)S(=O)(=O)c1ccc(Cl)cc1	none (no result: TWEAK Fn14 block, EBV LMP1 NFkB, TROY NFkB inh, aDG glyco act, HSP90 inh)
O=C1[C@H]2[C@@H](c3ccc(C(F)(F)F)cc3)N[C@]3(CCCN(Cc4ccc(F)cc4)C3=O)[C@H]2C(=O)N1Cc1ccccc1	TWEAK Fn14 block 95.4 (no result: HSP90 inh)
COc1ccc2c(c1OC)CN1CCc3cc4c(cc3[C@@H]1[C@@H]2O)OCO4	none (no result: LGR2 antag)
CN(C(=O)c1ccco1)c1nc(-c2ccccc2)cs1	none
CCNC(=O)C[C@@H]1CC[C@H]2[C@H](COc3ccc(NC(=O)C4CCOCC4)cc3C(=O)N2C)O1	none (no result: TWEAK Fn14 block, EBV LMP1 NFkB, TROY NFkB inh, aDG glyco act, HSP90 inh)
CCn1nc(C)c(CN2CCN(Cc3cccc(OC)c3)C(CCO)C2)c1C (stereo not drawn)	none
COc1ccc(-n2c(SCC(=O)Nc3cc(C)on3)nc3c(c2=O)SCC3)cc1	EBV LMP1 NFkB 83
O=C(Nc1ccc2c(c1)OCCO2)C1CCN(S(=O)(=O)c2ccc(Br)s2)CC1	TWEAK Fn14 block 51.3 (no result: LGR2 antag)
NC(=O)c1ccc(NC(=O)C#Cc2ccccc2)cc1	TWEAK Fn14 block 89.4
COc1ccc2c3c(n(C)c2c1)[C@H](CO)N(C(=O)Cc1ccccn1)CC31CCN(CC2CCCC2)CC1	none (no result: TWEAK Fn14 block, EBV LMP1 NFkB, TROY NFkB inh, aDG glyco act, HSP90 inh)
COc1ccc(NC(=O)Nc2ccc3c(c2)C(=O)N([C@@H](C)CO)C[C@@H](C)[C@@H](CN(C)Cc2ccncc2)OCCCC[C@H](C)O3)cc1	none (no result: TWEAK Fn14 block, EBV LMP1 NFkB, TROY NFkB inh, aDG glyco act, HSP90 inh)
CCCNC(=O)Nc1ccc2c(c1)OC[C@H](C)N(S(C)(=O)=O)C[C@H](C)[C@@H](OC)CN(C)C2=O	none (no result: TWEAK Fn14 block, EBV LMP1 NFkB, TROY NFkB inh, aDG glyco act, HSP90 inh)
Cc1ccc(NC(=O)Cn2ncc(Cl)c(Cl)c2=O)cc1S(=O)(=O)N1CCCCC1	TWEAK Fn14 block 86, TROY NFkB inh 84 (no result: HSP90 inh)
C=CCC[C@H](Cc1ccc(F)cc1)C(=O)OC[C@@H](Cc1c[nH]c2ccccc12)NC(=O)[C@H](CC=C)CC(=O)NCCO	none (no result: HSP90 inh)
O=C(Nc1ccccc1)Nc1nnc(-c2ccccc2)o1	none (no result: LGR2 antag)
C=CCC[C@H](Cc1ccc(F)cc1)C(=O)OC[C@@H](Cc1c[nH]c2ccccc12)NC(=O)[C@H](CC=C)CC(=O)N(CCO)Cc1ccccc1	TWEAK Fn14 block 89 (no result: HSP90 inh)
CC[n+]1c(/C=C/c2c[nH]c3ccccc23)ccc2cc(C)ccc21	LGR2 antag 107.8 (no result: TWEAK Fn14 block, TROY NFkB inh, aDG glyco act)
O=C(/C=C/c1ccccc1)NC(NC(=S)Nc1cccc(O)c1)C(Cl)(Cl)Cl (stereo not drawn)	TWEAK Fn14 block 56
COc1ccc(-c2nnc(SCC(=O)c3ccc(C)o3)o2)cc1	none
O=C(CCNS(=O)(=O)c1ccccc1)OCc1nnc(-c2ccccc2)o1	TROY NFkB inh 61 (no result: HSP90 inh)
O=C(Nc1cccc(S(=O)(=O)N2CCCCC2)c1)c1ccccc1NS(=O)(=O)c1ccc(F)cc1	TWEAK Fn14 block 58, TROY NFkB inh 54
CCn1c2ccccc2c2cc(/C=N/NC(=O)c3ccccc3C)ccc21	EBV LMP1 NFkB 87.0
O=C1[C@@H]2Cc3ccccc3CN2C(=O)N1c1cccc(F)c1	TROY NFkB inh 62 (no result: LGR2 antag)
CCS(=O)(=O)N1Cc2ccccc2CC1C(=O)N(C)CC(=O)Nc1cccc(F)c1 (stereo not drawn)	TROY NFkB inh 59 (no result: HSP90 inh)
Cc1cccc(C(=O)Oc2ccc(/C=N/NC(=O)c3ccc(O)cc3)cc2)c1	TROY NFkB inh 52
N#CC1=C(N)NC(=S)C(C(N)=O)C1c1ccc(Cl)cc1Cl (stereo not drawn)	LGR2 antag 69
O=c1c(Cc2ccccc2)c(O)c2cccc3c4c(n1c23)CCCC4	TROY NFkB inh 54.4
N=c1n(CCN2CCCCC2)c2ccccc2n1CC(=O)c1ccc(Cl)c(Cl)c1	aDG glyco act 5.4 (no result: EBV LMP1 NFkB)
CCOC(=O)c1c(C)[nH]c(C(=O)N/N=C/c2ccc(Br)cc2)c1C	TWEAK Fn14 block 55
O=S(=O)(Nc1nc2ccccc2nc1Nc1ccc2c(c1)OCO2)c1ccccc1	none
C[C@H](CO)N1C[C@H](C)[C@H](CN(C)C(=O)Nc2ccc(C(F)(F)F)cc2)Oc2ccc(NS(=O)(=O)c3ccc(F)cc3)cc2C1=O	none (no result: TWEAK Fn14 block, EBV LMP1 NFkB, TROY NFkB inh, aDG glyco act, HSP90 inh)
O=C(NCCCn1ccnc1)C1CCN(S(=O)(=O)c2ccc(F)cc2)CC1	TWEAK Fn14 block 86
O=C(/C=C/c1ccccc1)c1ccccc1	none
O=C(C1CCCN(c2ncnc3c2nc2n3CCCCC2)C1)N1CCN(c2ccc(Cl)cc2)CC1 (stereo not drawn)	none
CC(C)[N+](C)(CCOC(=O)C1c2ccccc2Oc2ccccc21)C(C)C	EBV LMP1 NFkB 81
CC(C)c1ccc(/C=C2\SC(=S)N(CCC(=O)N3CCCCC3CCO)C2=O)cc1 (stereo not drawn)	TWEAK Fn14 block 87, TROY NFkB inh 65
Cc1[nH]c(-c2ccc(F)cc2)cc1C(=O)N1CCN(c2ccc(Cl)cc2)CC1	TWEAK Fn14 block 89.5
COc1ccc2c3c(n(C)c2c1)[C@@H](CO)NCC31CCN(C(=O)c2cccc(F)c2)CC1	none (no result: TWEAK Fn14 block, EBV LMP1 NFkB, TROY NFkB inh, aDG glyco act, HSP90 inh)
COc1ccc(NC(=O)CSc2nc(O)cc(=O)n2-c2ccccc2)cc1	none
CCCC(=O)Nc1ccc2c(c1)C(=O)N(C)C[C@H](OC)[C@H](C)CN(C(=O)CC1CC1)[C@H](C)CO2	none (no result: TWEAK Fn14 block, EBV LMP1 NFkB, TROY NFkB inh, aDG glyco act, HSP90 inh)
CC(C)C(=O)NC(c1ccc(Cl)cc1Cl)c1ccc2cccnc2c1O (stereo not drawn)	TWEAK Fn14 block 103, EBV LMP1 NFkB inconclusive
